Experimental data reported in PubChem BioAssay AID1159506 (National Center for Advancing Translational Sciences (NCATS), 2015).
The full ranking holds about 59,000 sequences; the median of the read-out is about -0.00055, and the lowest 2% start at about -2. This is one part of a sample in which the lowest values are shown more often than they occur.

Test: Identification of proteins required for the processing of the EWS-FLI1 nascent transcript;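 also: robust z of luciferase light less the median z of siRNAs with the same seed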
Details: TC32 Ewing sarcoma NR0B1-luc vs CMV-luc (EWS-FLI1 target promoter against control promoter), 48 h; screened at 20 nM (by protocol)
Outline: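 TC32 Ewing sarcoma cells carrying NR0B1-promoter or CMV-promoter luciferase reporters were reverse-transfected with single siRNAs at 20 nM, three per gene genome-wide. Luminescence was read after 48 h and normalized to non-targeting controls.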

Sequence | seed-corrected z-score
UAAUGUACUCGUCACACCU against BICD2 | -2.89
UGAUCGUACAGGUGCAUCG against IL1B | -0.147
UAAACUUCCCUUUAAAAAC against IRF8 | -0.00875
UCCGUUUCCACAUGGUCGC against TEKT4 | 0.747
AAUACUUGAAGGAAUAGGC against SUPT6H | -5.83
UUUGAUUAAAAGGUCUCUG against PIGX | -1.29
UUGAAGUUUGGAUAUUACC against GABPB2 | -0.668
UAGGGAACUCGUAUCUAGC against RNF213 | 0.191
AGGGUAGAAAGAGUCGUCC against ANKRD33B | -2.3
UAUGCACAAAGUUUGUGGG against CDC42SE2 | -0.65
UUCAUAAAGAGGAGGUACC against CLUH | 0.239
ACAUCACAAAGUAUUAAUC against LOC643855 | 0.14
UAAGGUUAGGUUAGGAAUG against SH3BGRL3 | -0.0213
UUCUUGACUAUCUUCAUCU against CBX4 | -0.275
AAAAUAGAGGUCACCAUAC against C1orf35 | 0.456
UAGUCAACGUUGGACACGG against PRR22 | 0.319
UUGACAUUUACUUCAGUUU against TRABD | 0.607
UGCCGAGAAGUUUGGCUCC against TPBGL | -0.407
UACAGUAUCAGCUUCUACA against LOC643855 | 0.618
UUUUCGAUCAUCACCACAC against YWHAQ | -0.216
UUCUGGAUAACAAAGUCAC against PCDH1 | 0.112
ACCUUUUUCACUUCUACAC against 2-Mar | -0.43
AUAUGGUCCUUCUUAUUGC against HSD52 | 0.199

Sequence | seed-corrected z-score
UUCUGGUCGAGAGCAUCUG against MAGEB16 | -2.42
AAAUCUUGAUCUGUGACUC against EN2 | 0.225
UAUGUUCAGCUCGCAUUUC against CMAS | 0.259
UAGGCAUCCGUAUCCCUGC against FAM131B | 0.847
UUAAUCGGCACAGCUGUUC against RSBN1 | -0.543
AAAGGAAAGAUGACAGUAU against OR4N5 | 0.213
ACAGCUACCACAAAUGCAG against NDUFB3 | 1.34
UAUAGGUGUAGAUUACAGG against OR13G1 | -0.49
UAGAGAGACAGGGUGCAGG against C1orf162 | -2.87
UGCAUAGACAAGGCAGUCG against ZNRF2 | -2.35
UAGCUGUCCGUGAAGAUCC against ADCYAP1 | 0.344
AACUCUUCACGUACUAGCC against PKD2 | 0.287
UAAAUUUGCCCUGCUCUUG against OR2B11 | 0.408
UAGGGUGAGAAUAGACAGG against PEX11B | 0.764
AAAGCGUAGAAAAUAUCCC against DNAH5 | -0.0906
UACCGUGACAAAAUAAGUG against LOC728175 | 0.818
UUAUUUCUCAGCUCGUUGG against STX6 | -2.43
AUCGUAGUCAGUGUAUCUG against PPARGC1B | -0.163
UUCCUUCCUCGUUCAUUGC against KGFLP1 | -2.1
UUAAAUACAGCUCCUGUUA against AQP11 | 0.0289
UUCUCAUCACUUGUAGCCU against ANKRD36C | 0.48
AAGGUAACCAGCUCGAUGG against RPL7AP27 | -0.369
UUCCUUAGAAACUGCAUAC against JMY | -0.827

Sequence | seed-corrected z-score
UCUGCUGUCCUGUAAGUCG against AMACR | 0.214
UUUCAUCUCACCUUUAUUG against RPL23P5 | -2.17
UGUAGUCACACCAGAGAGG against FAM180B | -2.49
UCACUAUCAAGUCUGGUAC against CSMD3 | 0.55
UCCUAUAGCAGAAUAUUCC against PVRL3 | -0.846
UAUUUAGCAAUGCAGAACU against RPP25L | 0.342
UAUUCUUACUGAUCGUUUG against FLI1 | -6.54
UCAUUUUACCUCUUCCAUC against GADL1 | 0.676
UCAAUUUUGAGUCCAUUGG against ANKRD46 | 0.911
UCUUUAAGAAUUGCACAUC against NAAA | -0.571
UUCCGGGCAGCAAUAAUGG against PGM5 | -0.0662
UCUCGUUCGGUAAUCUUCC against PPP2R2C | -0.613
UCGUUGUUCAAACCAUUCC against ZEB2 | -2.94
UUCAAUGAUAAUAAGGUUG against SF3B3 | -3.05
UACUGGUCCACGGAGAUUU against CSPG4 | 0.0797
AAAUCGAUGAGAAACCUGC against KAT6A | 0.325
UUGGAGGACAGGUCCAAGU against TSKU | 0.336
AAAGACUCCAUAUAGACGG against ROR1 | -0.522
UUUGAUUUCAGCAUCUUCC against TSKS | -3.12
UUUGUGGUUAUUCUUUUAU against CDC42EP2 | -0.0752
AAAUAUCCCAUAAUCAGUG against LYZ | -0.541
UCUGCUGCUCGUCAAGUUC against MAP2K2 | 1.77
UAUGUAACUGACAAUGACG against ADGRA3 | -0.447

Sequence | seed-corrected z-score
AAACCAAUAGGAAUUGACU against HINT3 | 0.612
UAAGAACCCACAGUAUUGA against FBLN2 | 0.31
UUCCUUUUGCGUCUGGAUC against ZC2HC1C | -1.55
UAGUUCAUAAUCCAAGUCC against COL6A3 | 0.0612
UGUCGAAACAGGAGGCGCU against ZNF579 | -1.11
UGCAUUUGAAGACUCACUC against HMG20A | 0.87
UUAGUGUGAAUAGUGAUUU against PODXL | 0.827
UAGAUAAUCUUGAACCUUC against UGP2 | 0.118
UUUCGGUUUCCACUUUUCC against NIPAL3 | 0.547
UUUCGGAAAUCUAGGCUGG against KANSL1 | 1.62
UAUUGUCCAAAUGCUCAGG against SALL1 | -0.159
UUUCUGUUCUUACAGGUGG against SRSF5 | -1.33
AUGUCCUUAAAUUCACUCU against GJB2 | -2.43
UUAGAGCUACUGAACUGCC against DHX58 | 0.739
UCCUGCUUCAGUAAAUCUC against MRPL24 | -2.37
UUCCUAAUACCACAAUUGC against NKIRAS1 | -0.00171
UUGUAGACCAUGUUGGAGC against POLE | -0.71
AAAGUUGCUGGUGUGCUCC against NUTM1 | -1.38
UGCCUGUAAAGCCGUCUCC against LINC00705 | -0.731
UCGUGGUCUUCUAUUGUUC against GRB14 | -0.556
UCUUUGUACGCAUCAAGUG against NPY1R | -0.0164
UUUUGUCCCGGAACAUGCG against BCR | -0.22
UGCAUAGACAGAUUAAGCC against SEC22A | -0.0597

Sequence | seed-corrected z-score
AAUCAGUCAGGUAAAUGCC against ENTPD1 | 0.248
UAUUUCGAAAAUAAUCUCC against TMEM18 | -0.129
UGCUUGUCUAAGCCUUUGG against RPS12P9 | -2.08
ACAGAUAUUGUAAAUCUCC against TMEM14C | 0.508
AAAAGUAUUACAAAAAGUG against MYOD1 | -0.532
UAUGAUACACUGGUAGGGU against ZNF684 | -2.38
UUCAGGACAAUCUUGUUCC against UBL5 | -0.0381
UUCAGGACGAUCUUGACAG against CHRDL2 | -0.237
UAACUUAGAAUUCCAUUUU against DMRTA2 | 0.067
AGAGAAUAAAGAGCUGGAC against TMEM79 | 0.267
UCUGGUUCUUGUUCAAGUG against PCDH17 | -1.28
UUUCAUAGAAUCUAUCCAG against C20orf196 | 0.184
UAGUUGCCUAAUUACACUG against MYO3A | -2.22
UUUUUCUCGAUCUGCUUCC against CCDC64 | -2.13
UGGUUAUUAAUGGUGCACC against ELF2 | -2.8
AAAUCGACUACUGAGAACC against CUL9 | 0.396
UCUCUGACAAGUGUGAAGC against DKK1 | -0.0537
UAAGGUUCUCCCUCACAGC against JAKMIP2 | -0.785
AAGACAAUAAUGUUGCUGC against CLDN17 | -0.436
AUAGGUCUGAAUGAGCUGC against PLCD3 | -0.512
UGUACUGUCAGACUAAUGC against MRGPRX3 | -0.749
UUUUCAAACAGGUAACAGC against ATM | 0.359
UGGGUGUCCAUUCUCGAGC against PPP1R18 | 1.72

Sequence | seed-corrected z-score
UGCUGAACUAGGGAAGUGC against MAGIX | -0.0881
UUUGUUAGUCAGGUAUUCC against CCDC121 | 2.03
UUUGCGGUCAGGUUUCACC against MTNR1A | -0.693
UUCUUUAUUCCUUGAGCUG against OR10A4 | -3.24
UUGGUAGAGAGGUAAAAUG against KRTAP4-4 | 1.06
UUUGUAGCAAGGAAUACAG against OR7A5 | -3.5
UUUUGUGCCUUCGUUAACC against ADAM9 | -0.742
UUGGGUCAAUCCAUUUCUC against C10orf55 | 0.749
UUGAAUAGGAAGAGUAUCC against OMA1 | 1.31
AUGGUGAUCAUGGGACUGC against BEST1 | -3.4
AAUUUGCUAAAUCGUAUUC against CLLU1 | -0.521
AAAGGUCCCAGAGUACAUG against SLC25A20 | 0.174
UUGACGGUAAUAUCUGUCC against SMU1 | -3.14
AGACGUUCCAUUCAUAUCU against RBMY1F | 0.399
AUAGAUGCGAUCUAUGAGC against TRE17 | 0.156
UCCAUAACCUGUUCUACGC against NFU1 | 0.244
UUUCGCUAAGCUGCUCUUC against AQP9 | -0.131
UAUGAAGAGGAGACCAACC against PSMD10 | -0.0551
